Source: the supplement of paper PMC3334620
In all, about 33,000 sequences were measured (“E-score (-0.5 to 0.5)”: median about -0.011, highest 2% from about 0.28 on). Shown is part of a subset that was picked to be rich in the highest values.

Molecular target: T1, Gcr1 (UniProt P07261)
T1 sequence: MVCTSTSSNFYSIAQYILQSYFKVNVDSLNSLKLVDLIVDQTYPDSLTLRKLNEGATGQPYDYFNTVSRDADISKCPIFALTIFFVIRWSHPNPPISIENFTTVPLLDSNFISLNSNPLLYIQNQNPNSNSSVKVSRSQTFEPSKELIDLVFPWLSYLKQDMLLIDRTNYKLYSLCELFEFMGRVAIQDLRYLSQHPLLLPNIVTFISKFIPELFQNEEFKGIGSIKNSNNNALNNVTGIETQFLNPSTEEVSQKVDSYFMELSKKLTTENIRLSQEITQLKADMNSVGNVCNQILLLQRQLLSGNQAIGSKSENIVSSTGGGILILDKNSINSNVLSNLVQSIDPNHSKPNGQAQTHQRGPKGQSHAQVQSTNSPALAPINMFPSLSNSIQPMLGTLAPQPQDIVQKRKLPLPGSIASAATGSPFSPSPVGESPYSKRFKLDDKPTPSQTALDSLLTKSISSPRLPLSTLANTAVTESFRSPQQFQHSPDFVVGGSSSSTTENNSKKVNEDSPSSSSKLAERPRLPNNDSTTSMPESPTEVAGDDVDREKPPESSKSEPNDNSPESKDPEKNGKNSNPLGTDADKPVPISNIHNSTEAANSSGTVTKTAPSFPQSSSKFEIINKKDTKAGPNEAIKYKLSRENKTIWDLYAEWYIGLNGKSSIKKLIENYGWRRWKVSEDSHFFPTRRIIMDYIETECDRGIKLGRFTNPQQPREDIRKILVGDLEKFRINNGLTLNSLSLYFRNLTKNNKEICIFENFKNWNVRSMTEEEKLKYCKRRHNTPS
Assay: PBM E-score (8-mer binding enrichment) (E-score (-0.5 to 0.5)); higher = stronger / more preferred TF binding
Settings: protein concentration: 100 nM; construct: GST-full length
In short: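 Yeast transcription factors carrying a GST tag, as full-length proteins or DNA-binding domains, were produced by PURExpress in vitro transcription/translation. About 100-200 nM protein was applied to universal all-10-mer Agilent arrays, double-stranded by primer extension on fresh or once-stripped slides. Bound protein was detected with fluorescent anti-GST, and scans were normalised with masliner. The Universal PBM Analysis Suite gave each ungapped eight-base word, pooled with its reverse complement, an E-score, a modified Wilcoxon-Mann-Whitney statistic.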

Row | Sequence | PBM E-score
1 | GATACTGC | -0.205
2 | AGAACCGG | 0.214
3 | AGTCTAGC | 0.0246
4 | TAGCGCCA | 0.181
5 | CGGATTGA | -0.116
6 | CCGGCTGA | -0.138
7 | AACCCAGG | 0.056
8 | AGGAAGCG | 0.354
9 | CTCCGCAA | 0.0291
10 | CTCGGTAA | -0.22
11 | CGGGATTC | 0.39
12 | GGTGTTCA | 0.106
13 | TAGAAGAA | 0.352
14 | AATTGTTC | 0.0249
15 | CAGACGCA | 0.175
16 | AGATGACG | -0.0775
17 | CATCCTGA | 0.292
18 | ACAAGATA | 0.102
19 | TCGTTTCA | 0.077
20 | GCGGCGCA | -0.064
21 | GCATCTAA | 0.303
22 | AGCTAGAG | -0.226
23 | GGGAGCCC | 0.226

Row | Sequence | PBM E-score
24 | ACAGCTTC | 0.345
25 | CGGGACCA | 0.00102
26 | GCGTCTCA | 0.146
27 | ATTTCGGG | 0.0915
28 | CAGACGCC | 0.329
29 | CGCTGCTA | 0.155
30 | CCAGGAAG | 0.166
31 | AATAGACG | 0.286
32 | GCAGCCAC | 0.383
33 | ATCCAATC | 0.13
34 | CTGGCGCC | 0.319
35 | GCTCGACC | 0.00687
36 | CTTATAAG | -0.0238
37 | AGAAGAAG | 0.437
38 | ATAGCTTC | 0.249
39 | ATAGAGGC | 0.174
40 | ACCTCCTC | -0.194
41 | GGATGCCA | 0.454
42 | GTGATCCA | -0.0936
43 | TGGCACCA | 0.321
44 | GAAGCTCA | 0.224
45 | GAAGCTAA | 0.312
46 | AATTAGGT | 0.0846

Row | Sequence | PBM E-score
47 | GATTCCAA | 0.416
48 | CCGGCGCC | 0.317
49 | CGAAACAC | 0.13
50 | ACAAGCCA | -0.275
51 | GAGTCCTA | 0.0444
52 | ACTTCCAT | 0.145
53 | CTGGATCA | -0.0687
54 | CGCTCAAC | -0.0355
55 | ATTGAAGA | 0.0516
56 | TCGGGGCA | 0.161
57 | CTCCAATA | 0.075
58 | TGTTCAAA | -0.014
59 | GCACCACC | -0.0802
60 | GGGCGCGA | 0.187
61 | ACAGGATG | 0.372
62 | AGCTCGCG | -0.0019
63 | CAGGAATA | 0.134
64 | CGCTTTCC | -0.0681
65 | ACACCAGC | -0.126
66 | AAATGGCT | 0.0656
67 | CTGCTGCC | -0.0289
68 | AGGAACCC | 0.414
69 | AGCACCAT | 0.282

Row | Sequence | PBM E-score
70 | ATGTCCCG | -0.183
71 | GAATGGCA | -0.0438
72 | CATCGACG | -0.0993
73 | AAGGTGTC | 0.0915
74 | ATGACCCG | -0.321
75 | CCCGGTCC | -0.0935
76 | CTCAATCA | 0.119
77 | CTTCCGGC | 0.111
78 | ACGCAGAT | 0.151
79 | ACGGTAAG | -0.0708
80 | GTTCCAAC | 0.0801
81 | AATAGAGT | 0.0735
82 | GCAGGAAC | -0.0184
83 | GCGTCCTA | 0.43
84 | GATTAAAA | 0.249
85 | CGGATCCA | 0.235
86 | AATAGGAA | 0.352
87 | CTTATAAA | 0.291
88 | CTCATCAG | 0.0338
89 | GATAGGAA | 0.208
90 | GAGAAAGA | -0.16
91 | GGACAACA | -0.253
92 | GCTTCTGA | 0.0646

Row | Sequence | PBM E-score
93 | CCTAGGTC | -0.17
94 | AAAATGCG | 0.143
95 | GACGCTGC | 0.332
96 | AGCGTCAC | -0.078
97 | AGTTATTC | 0.0537
98 | AACCACTA | 0.241
99 | ACTGCAAG | -0.185
100 | ATTCAAGC | -0.0491
101 | AGGTATCG | 0.019
102 | AAAGCCTC | -0.0619
103 | CGTTCCTA | 0.15
104 | CACAGCTA | -0.0538
105 | ATCCTGAA | 0.31
106 | ACAGCCAC | -0.00306
107 | ATGAACAC | 0.0906
108 | TCCTGGAA | 0.162
109 | AGGAGCCA | 0.214
110 | TGAGGGAA | -0.101
111 | AACATTCG | -0.0406
112 | AGATTTCG | 0.113
113 | GCTTCTTA | 0.338
114 | ACTTCCTC | 0.243
115 | CAGGCGCC | 0.361

Row | Sequence | PBM E-score
116 | ATGGGCCA | -0.112
117 | GACCAGAA | 0.131
118 | ACTGCACC | 0.014
119 | ACCAGAAA | 0.0905
120 | CATACCGA | 0.0765
121 | CCTTAAAG | 0.0175
122 | AGTTCCTG | 0.0262
123 | TAACTGGA | 0.225
124 | AGAAGCAC | 0.126
125 | CTGTGGCA | 0.0358
126 | AGTCCAAA | -0.0142
127 | ACATCTAC | -0.0726
128 | ACAGAGGT | 0.0543
129 | CGCATCCA | 0.323
130 | AAGGAATC | 0.26
131 | AAGAAGCG | 0.0955
132 | AAGGAATA | -0.159
133 | GTCGCAAC | 0.0865
134 | GGCGTCCC | 0.362
135 | AAACCAAC | 0.0391
136 | ACTGCTAT | -0.225
137 | CTGTTGAA | 0.0369
138 | ACGGAAGA | 0.0748

Row | Sequence | PBM E-score
139 | CCGGTTGC | 0.317
140 | ACATTTGC | -0.0633
141 | CCGAATCC | 0.133
142 | GAGGAACC | 0.318
143 | CAGGAAGC | 0.434
144 | GAAGACGC | 0.304
145 | ACAGCTCA | -0.146
146 | ACGAGAGG | -0.238
147 | CGGGCACG | 0.107
148 | AGCCACAA | 0.15
149 | ACTTCCCC | 0.0219
150 | AGGAGCCT | 0.109
151 | GAGAGTGA | -0.261
152 | AAAACTGG | 0.254
153 | TGGCACAA | -0.0481
154 | GCGTCCAC | 0.339
155 | AAGGCGGT | 0.00689
156 | ACAAGAAG | 0.415
157 | ATGTTGTC | -0.117
158 | CGCAGTTA | 0.15
